# About 79,000 compounds went through this panel and 15% of them were active in at least one assay; those are over-represented in the sample as a whole. A number with no mark means an inactive call. Calls of active or inactive are those of the source. No stated cut-off is given here; in the data, active means growth inhibition above about 70%; inactive means the rest.
# Tests used:
# [1] = NCI Yeast Anticancer Drug Screen. Data for the rad52 strain (AID 147);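 further: 0% = growth of vehicle-treated control cultures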; conditions: S. cerevisiae rad52 mutant growth inhibition, active compounds read high
# Outline: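 Here a repair-compromised yeast strain receives each compound; its growth is then quantified and normalised to vehicle-only controls.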
# [2] = NCI Yeast Anticancer Drug Screen. Data for the wt1 strain (AID 149);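 further: 0% = growth of vehicle-treated wt1 cultures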; conditions: S. cerevisiae wt1 strain (SPY 50644) growth inhibition, active compounds read high
# Outline: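 Measured: growth of wt1 yeast under compound versus vehicle treatment, reported as inhibition.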
# [3] = NCI Yeast Anticancer Drug Screen. Data for the rad50EPP+ strain (AID 151);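 further: 0% = growth of vehicle-treated control cultures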; conditions: S. cerevisiae rad50 mutant strain, active compounds read high
# Outline: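 Read-out is yeast growth inhibition relative to vehicle; cells used were the rad50EPP+ strain.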
# [4] = NCI Yeast Anticancer Drug Screen. Data for the mgt1 strain (AID 153); conditions: S. cerevisiae mgt1 mutant growth inhibition, active compounds read high
# Outline: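 Measured: inhibition of mgt1 yeast growth by compound, normalized to vehicle-treated cultures.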
# [5] = NCI Yeast Anticancer Drug Screen. Data for the rad50 strain (AID 155);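 further: 0% = growth of vehicle-only cultures of the same strain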; conditions: S. cerevisiae rad50 strain growth inhibition, active compounds read high
# Outline: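 Growth of the mutant yeast was measured after compound exposure and referenced to vehicle-treated cultures.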
# [6] = NCI Yeast Anticancer Drug Screen. Data for the mec2-1 strain (AID 157); conditions: S. cerevisiae mec2-1 strain, active compounds read high
# Outline: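 Using mec2-1 yeast: add compound, measure growth, express inhibition versus vehicle-treated cultures.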
# [7] = NCI Yeast Anticancer Drug Screen. Data for the rad14 strain (AID 159);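 further: 0% = growth of vehicle-treated control cultures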; conditions: S. cerevisiae rad14 strain growth inhibition, active compounds read high
# Outline: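 Here, inhibition of yeast growth was measured after compound exposure, using a strain with a genetic defect in DNA damage repair and vehicle-treated cultures as the reference.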
# [8] = NCI Yeast Anticancer Drug Screen. Data for the sgs1 mgt1 strain (AID 161);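 further: 0% = growth of cultures given vehicle only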; conditions: S. cerevisiae sgs1 mgt1 strain, active compounds read high
# Outline: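 Growth of a repair-deficient yeast mutant was monitored after compound treatment and expressed as inhibition relative to vehicle-treated cultures.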
# [9] = NCI Yeast Anticancer Drug Screen. Data for the CLN2oe strain (AID 163);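 further: 0% = growth of vehicle-only control cultures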; conditions: S. cerevisiae CLN2oe strain, active compounds read high
# Outline: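 Whole-cell yeast growth assay. A strain engineered for altered cell-cycle control received compound, and inhibition relative to vehicle-treated cultures was recorded.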
# [10] = NCI Yeast Anticancer Drug Screen. Data for the cln2 rad14 strain (AID 165);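 further: 0% = growth equal to vehicle treated cultures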; conditions: S. cerevisiae cln2 rad14 strain, active compounds read high
# Outline: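 Yeast strain cln2 rad14, bearing defects in cell cycle control and DNA repair, serves as the test system; values reflect growth inhibition compared with vehicle.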
# [11] = NCI Yeast Anticancer Drug Screen. Data for the bub3 strain (AID 167); conditions: S. cerevisiae bub3 mutant strain, active compounds read high
# Outline: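 Whole-cell yeast assay. The mutant strain was incubated with compounds, and growth inhibition was determined by comparison with vehicle-treated cells.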
# [12] = NCI Yeast Anticancer Drug Screen. Data for the wt2 strain (AID 169);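 further: 0% = growth of vehicle-treated yeast cultures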; conditions: S. cerevisiae wt2 strain growth inhibition, active compounds read high
# Outline: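 Treated yeast vs. vehicle-treated yeast: growth inhibition determined.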
# [13] = NCI Yeast Anticancer Drug Screen. Data for the mlh1 strain (AID 171);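 further: 0% = growth of vehicle-treated control cultures of the same strain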; conditions: S. cerevisiae mlh1 strain growth inhibition, active compounds read high
# Outline: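 A yeast strain with a defined genetic lesion serves as the test organism. Cultures receive compound or vehicle, and growth is measured.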
# [14] = NCI Yeast Anticancer Drug Screen. Data for the sgs1 strain (AID 173);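 further: 0% = growth of vehicle-only control cultures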; conditions: S. cerevisiae sgs1 mutant, active compounds read high
# Outline: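 A genetically defined yeast mutant is incubated with the test compound, and its growth is compared to that of the same strain given vehicle.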
# [15] = NCI Yeast Anticancer Drug Screen. Data for the mlh1 rad18 strain (AID 175); conditions: S. cerevisiae mlh1 rad18 strain growth inhibition, active compounds read high
# Outline: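 Steps: expose repair-defective yeast to compound; measure growth; express inhibition against vehicle-treated controls.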
# [16] = NCI Yeast Anticancer Drug Screen. Data for the rad18 strain (AID 177); conditions: S. cerevisiae rad18 mutant growth inhibition, active compounds read high
# Outline: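 Measured value is growth inhibition of a yeast strain bearing a DNA repair alteration, referenced to vehicle-treated cells.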
# [17] = at 5.0 µM (retest, dose inferred, filed as 0.5)
# [18] = at 50.0 µM (retest, dose inferred, filed as 5.0)
smiles,measurement,setting,value
CCOC(=N)c1ccc(O)c(OC)c1,growth inhibition,[1]; at 1.2 µM,-1%
same,growth inhibition,[1]; at 3.7 µM,0%
same,growth inhibition,[1]; at 11.0 µM,0%
same,growth inhibition,[1]; at 33.0 µM,0%
same,growth inhibition,[1]; at 100.0 µM,-2%
same,growth inhibition,[2]; at 1.2 µM,-3%
same,growth inhibition,[2]; at 3.7 µM,-2%
same,growth inhibition,[2]; at 11.0 µM,-3%
same,growth inhibition,[2]; at 33.0 µM,-1%
same,growth inhibition,[2]; at 100.0 µM,-3%
same,growth inhibition,[3]; at 1.2 µM,-3%
same,growth inhibition,[3]; at 3.7 µM,-4%
same,growth inhibition,[3]; at 11.0 µM,-6%
same,growth inhibition,[3]; at 33.0 µM,-3%
same,growth inhibition,[3]; at 100.0 µM,1%
same,growth inhibition,[4]; at 1.2 µM,-2%
same,growth inhibition,[4]; at 3.7 µM,-1%
same,growth inhibition,[4]; at 11.0 µM,-2%
same,growth inhibition,[4]; at 33.0 µM,-2%
same,growth inhibition,[4]; at 100.0 µM,-2%
same,growth inhibition,[5]; at 1.2 µM,-1%
same,growth inhibition,[5]; at 3.7 µM,16%
same,growth inhibition,[5]; [17],-2%
same,growth inhibition,[5]; at 11.0 µM,11%
same,growth inhibition,[5]; at 33.0 µM,-1%
same,growth inhibition,[5]; [18],-4%
same,growth inhibition,[5]; at 50.0 µM,2%
same,growth inhibition,[5]; at 100.0 µM,2%
same,growth inhibition,[6]; at 1.2 µM,0%
same,growth inhibition,[6]; at 3.7 µM,2%
same,growth inhibition,[6]; [17],-42%
same,growth inhibition,[6]; at 11.0 µM,2%
same,growth inhibition,[6]; at 33.0 µM,3%
same,growth inhibition,[6]; [18],-3%
same,growth inhibition,[6]; at 50.0 µM,-9%
same,growth inhibition,[6]; at 100.0 µM,2%
same,growth inhibition,[7]; at 1.2 µM,-2%
same,growth inhibition,[7]; at 3.7 µM,-6%
same,growth inhibition,[7]; at 11.0 µM,-19%
same,growth inhibition,[7]; at 33.0 µM,-4%
same,growth inhibition,[7]; at 100.0 µM,-1%
same,growth inhibition,[8]; [17],0%
same,growth inhibition,[8]; [18],-4%
same,growth inhibition,[8]; at 50.0 µM,-2.6%
same,growth inhibition,[9]; at 1.2 µM,-2%
same,growth inhibition,[9]; at 3.7 µM,-5%
same,growth inhibition,[9]; at 11.0 µM,1%
same,growth inhibition,[9]; at 33.0 µM,-3%
same,growth inhibition,[9]; at 100.0 µM,-1%
same,growth inhibition,[10]; [17],2%
same,growth inhibition,[10]; [18],0%
same,growth inhibition,[10]; at 50.0 µM,-39.2%
same,growth inhibition,[11]; at 1.2 µM,7%
same,growth inhibition,[11]; at 3.7 µM,17%
same,growth inhibition,[11]; [17],30%
same,growth inhibition,[11]; at 11.0 µM,48%
same,growth inhibition,[11]; at 33.0 µM,66%
same,growth inhibition,[11]; [18],83% (active)
same,growth inhibition,[11]; at 50.0 µM,86.6% (active)
same,growth inhibition,[11]; at 100.0 µM,79% (active)
same,growth inhibition,[12]; at 1.2 µM,-3%
same,growth inhibition,[12]; at 3.7 µM,6%
same,growth inhibition,[12]; at 11.0 µM,-3%
same,growth inhibition,[12]; at 33.0 µM,-1%
same,growth inhibition,[12]; at 100.0 µM,-2%
same,growth inhibition,[13]; at 1.2 µM,-2%
same,growth inhibition,[13]; at 3.7 µM,-3%
same,growth inhibition,[13]; at 11.0 µM,-2%
same,growth inhibition,[13]; at 33.0 µM,1%
same,growth inhibition,[13]; at 100.0 µM,1%
same,growth inhibition,[14]; at 1.2 µM,-3%
same,growth inhibition,[14]; at 3.7 µM,-5%
same,growth inhibition,[14]; at 11.0 µM,-4%
same,growth inhibition,[14]; at 33.0 µM,-3%
same,growth inhibition,[14]; at 100.0 µM,3%
same,growth inhibition,[15]; [17],-1%
same,growth inhibition,[15]; [18],-3%
same,growth inhibition,[15]; at 50.0 µM,17.4%
same,growth inhibition,[16]; at 1.2 µM,-1%
same,growth inhibition,[16]; at 3.7 µM,-3%
same,growth inhibition,[16]; at 11.0 µM,-3%
same,growth inhibition,[16]; at 33.0 µM,0%
same,growth inhibition,[16]; at 100.0 µM,14%
CCOC1(c2cccc([N+](=O)[O-])c2)c2ccccc2Oc2ccccc21,growth inhibition,[1]; at 1.2 µM,0%
same,growth inhibition,[1]; at 3.7 µM,2%
same,growth inhibition,[1]; at 11.0 µM,4%
same,growth inhibition,[1]; at 33.0 µM,10%
same,growth inhibition,[1]; at 100.0 µM,19%
same,growth inhibition,[2]; at 1.2 µM,2%
same,growth inhibition,[2]; at 3.7 µM,1%
same,growth inhibition,[2]; at 11.0 µM,4%
same,growth inhibition,[2]; at 33.0 µM,2%
same,growth inhibition,[2]; at 100.0 µM,3%
same,growth inhibition,[3]; at 1.2 µM,3%
same,growth inhibition,[3]; at 3.7 µM,2%
same,growth inhibition,[3]; at 11.0 µM,11%
same,growth inhibition,[3]; at 33.0 µM,24%
same,growth inhibition,[3]; at 100.0 µM,19%
same,growth inhibition,[4]; at 1.2 µM,0%
same,growth inhibition,[4]; at 3.7 µM,-2%
same,growth inhibition,[4]; at 11.0 µM,0%
same,growth inhibition,[4]; at 33.0 µM,15%
same,growth inhibition,[4]; at 100.0 µM,0%
same,growth inhibition,[5]; at 1.2 µM,1%
same,growth inhibition,[5]; at 3.7 µM,0%
same,growth inhibition,[5]; [17],41%
same,growth inhibition,[5]; at 11.0 µM,4%
same,growth inhibition,[5]; at 33.0 µM,7%
same,growth inhibition,[5]; [18],69%
same,growth inhibition,[5]; at 50.0 µM,51.8%
same,growth inhibition,[5]; at 100.0 µM,9%
same,growth inhibition,[6]; at 1.2 µM,-3%
same,growth inhibition,[6]; at 3.7 µM,2%
same,growth inhibition,[6]; [17],3%
same,growth inhibition,[6]; at 11.0 µM,0%
same,growth inhibition,[6]; at 33.0 µM,7%
same,growth inhibition,[6]; [18],23%
same,growth inhibition,[6]; at 50.0 µM,26.4%
same,growth inhibition,[6]; at 100.0 µM,13%
same,growth inhibition,[7]; at 1.2 µM,0%
same,growth inhibition,[7]; at 3.7 µM,2%
same,growth inhibition,[7]; at 11.0 µM,5%
same,growth inhibition,[7]; at 33.0 µM,7%
same,growth inhibition,[7]; at 100.0 µM,10%
same,growth inhibition,[8]; [17],26%
same,growth inhibition,[8]; [18],60%
same,growth inhibition,[8]; at 50.0 µM,57.6%
same,growth inhibition,[9]; at 1.2 µM,-6%
same,growth inhibition,[9]; at 3.7 µM,-1%
same,growth inhibition,[9]; at 11.0 µM,0%
same,growth inhibition,[9]; at 33.0 µM,-1%
same,growth inhibition,[9]; at 100.0 µM,2%
same,growth inhibition,[10]; [17],12%
same,growth inhibition,[10]; [18],30%
same,growth inhibition,[10]; at 50.0 µM,3.8%
same,growth inhibition,[11]; at 1.2 µM,-1%
same,growth inhibition,[11]; at 3.7 µM,-2%
same,growth inhibition,[11]; [17],32%
same,growth inhibition,[11]; at 11.0 µM,3%
same,growth inhibition,[11]; at 33.0 µM,1%
same,growth inhibition,[11]; [18],77% (active)
same,growth inhibition,[11]; at 50.0 µM,51.7%
same,growth inhibition,[11]; at 100.0 µM,1%
same,growth inhibition,[12]; at 1.2 µM,1%
same,growth inhibition,[12]; at 3.7 µM,-1%
same,growth inhibition,[12]; at 11.0 µM,1%
same,growth inhibition,[12]; at 33.0 µM,2%
same,growth inhibition,[12]; at 100.0 µM,4%
same,growth inhibition,[13]; at 1.2 µM,-2%
same,growth inhibition,[13]; at 3.7 µM,-2%
same,growth inhibition,[13]; at 11.0 µM,1%
same,growth inhibition,[13]; at 33.0 µM,3%
same,growth inhibition,[13]; at 100.0 µM,10%
same,growth inhibition,[14]; at 1.2 µM,-1%
same,growth inhibition,[14]; at 3.7 µM,1%
same,growth inhibition,[14]; at 11.0 µM,0%
same,growth inhibition,[14]; at 33.0 µM,6%
same,growth inhibition,[14]; at 100.0 µM,16%
same,growth inhibition,[15]; [17],57%
same,growth inhibition,[15]; [18],79% (active)
same,growth inhibition,[15]; at 50.0 µM,62%
same,growth inhibition,[16]; at 1.2 µM,-1%
same,growth inhibition,[16]; at 3.7 µM,1%
same,growth inhibition,[16]; at 11.0 µM,-12%
same,growth inhibition,[16]; at 33.0 µM,-9%
same,growth inhibition,[16]; at 100.0 µM,12%

# Reference: PubChem BioAssay (NCI)
